# Experimental data: PubChem BioAssay (NCI)
# The panel holds about 83,000 compounds, 20% with a hit somewhere; the sample as a whole holds those more often.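 Growth was measured after 48 h exposure to one concentration of compound in 96-well plates. Values under 10 count as active.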 Activity calls are given as the source filed them.
# Test system: OVCAR-3 ovarian
# Test: NCI-60 one-dose screen, 48 h (100 = growth as untreated, 0 = no growth, -100 = all killed)
# Settings: 10 µM unless noted
# Method: Growth inhibition of the OVCAR-3 human tumor cell line is measured as a screen for anti-cancer activity. Cells are grown in 96 well plates and exposed to the test compound for 48 hours. Compounds are tested at a single concentration, which is 10^-5 M for most compounds. The reported endpoint is percent growth (GI% or GIPRCNT), where numbers from 0 - 100% represent growth inhibition, and numbers from -100% - 0 represent cell death. For example, a value of 40 represents 60% growth inhibition. A value of 0 means no net growth occurred over the course of the experiment. A value of -40 indicates 40% of cells at the beginning of the experiment died by the end of the experiment. A value of -100 means all cells are dead at the end of the experiment.
# NCI-60 Human Tumor Cell Lines Screen was performed using the standard one-dose NCI protocol, which is described in more detail at https://dtp.cancer.gov/discovery_development/nci-60/default.htm.
# Compounds with GIPRCNT values below 10 were considered active. Activity score was based on GIPRCNT using the following formula: […]
# Score is 0 for GIPRCNT values of 100 or above, 50 for GIPRCNT values of 0, and 100 for GIPRCNT values of -100.
row,SMILES,growth
1,CCCCCC#CC(=O)O,123% (inactive)
2,CCOC(=O)CSCCC#N,111% (inactive)
3,Cc1ccc(S(=O)(=O)NC(=O)NCCSSCCNC(=O)NS(=O)(=O)c2ccc(C)cc2)cc1,109% (inactive)
4,COc1ccc(C(=O)C(=O)c2ccccc2)cc1,108% (inactive)
5,C/C(Cc1ccccc1)=N\O,105% (inactive)
6,OCC(O)COc1ccc(Cl)cc1Cl (stereo not given),110% (inactive)
7,NNc1ncccn1,101% (inactive)
8,CN1CCCN(C(c2ccccc2)c2ccc(Cl)cc2)CC1 (stereo not given),104% (inactive)
9,C/C=C/C1OCC(CC)C(CCC)O1 (stereo not given),106% (inactive)
10,O=C(CCl)Nc1ccccc1SCc1cc(Cl)cc2c1OCOC2,26.1% (inactive)
11,COc1nc(Nc2cccc(C(F)(F)F)c2)nc(OC)n1,103% (inactive)
12,Cc1ccc([N+](=O)[O-])c(C)n1,107% (inactive)
13,O=C(O)c1ccc([N+](=O)[O-])cc1S(=O)(=O)O,99.4% (inactive)
14,O=C(c1ccc(Cl)cc1)N1CCCCC1,112% (inactive)
15,O=C(O)CCCCCNC(=O)OCc1ccccc1,104% (inactive)
16,O=C(CC(CC(=O)c1ccccc1)c1ccccn1)c1ccccc1,106% (inactive)
17,c1ccc2c(NCCCN3CCN(CCCNc4c5ccccc5nc5ccccc45)CC3)c3ccccc3nc2c1,-34.4% [100 µM] (active)
18,Nc1ncc([N+](=O)[O-])cn1,104% (inactive)
19,C[n+]1cc2cc3c(cc2c2ccccc21)OCO3,51.5% (inactive)
20,CC1=CC(=Nc2ccc(N(C)C)cc2)C=C(C)C1=O,60% (inactive)

row,SMILES,growth
1,Clc1cccc(Cl)c1CSc1nc2ccccc2n2cccc12,92.5% (inactive)
2,O=C(Nc1cccc(Cl)c1)c1ccc(Cl)cc1Cl,98% (inactive)
3,CCN(C(=O)Nc1ccccc1Cl)c1ccccc1,116% (inactive)
4,N#CCCN1C(=O)CCC1C(=O)O (stereo not given),115% (inactive)
5,CN(C)c1ccc2c(N(C)C)cc(N(C)C)nc2c1,93.6% (inactive)
6,Nc1ccc(F)c(Cl)c1F,111% (inactive)
7,O=c1n(CC2CO2)c(=O)n(CC2CO2)n1CC1CO1 (stereo not given),72.7% (inactive)
8,OCCc1ccc(Cl)cc1,105% (inactive)
9,CCOC(=O)C(CCC#N)(CCC#N)C(=O)OCC,102% (inactive)
10,CC(=O)c1cc(O)ccc1O,119% (inactive)
11,COc1cc(C(=O)NC(=S)NCc2ccncc2)cc(OC)c1OC,105% (inactive)
12,ClCC(Cl)C1CCC(Cl)C(Cl)C1 (stereo not given),114% (inactive)
13,CSc1cnc2ccccc2n1,107% (inactive)
14,O=C1C=CC(=O)C2=C1CCCC2,89% (inactive)
15,COc1cc(OC)c2cc(C(=O)c3ccc(C#N)cc3)c(=O)oc2c1,107% (inactive)
16,O=C(CCl)Oc1ccc([N+](=O)[O-])cc1,121% (inactive)
17,Cc1cccc(C)c1NC(=S)/N=C\c1c(O)[nH]c(=O)[nH]c1=O,111% (inactive)
18,CCOS(=O)(=O)c1ccc([N+](=O)[O-])cc1,106% (inactive)
19,CNc1ccccc1C(=O)N/N=C/C=C/c1ccccc1,-23.7% (active)
20,NC(=S)N/N=C/c1ccc(OC(=O)COc2ccccc2)cn1,60.2% (inactive)
